# Screening results from PubChem BioAssay.
# A selection: hits, their analogues and other compounds. The true share with any hit is near 19%.
# HT1080 IDH1KD tx = toxicity to HT-1080 IDH1 knockdown cells (counter line); HT-1080 IDH1 knockdown viability, ATP luminescence, 48 h; Potency, µM (highest dose often 46.1 µM), for inactives: at the top dose activity, negative = toxicity, actives largely listed as cytotoxic; 360,000 tested, 2% active;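 also: potency is read from the fitted curve at half-maximal effect; 0% = DMSO wells and -100% = cell-free medium wells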
#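 Knockdown cells (IDH1KD HT-1080) received compounds 2 h after plating at 750 cells/well and were kept 48 h at 37 °C in 5% FBS RPMI. A CellTiter-Glo luminescence read gave % activity for curve fitting.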
# TDP1 cell noCPT = qHTS for Inhibitors of human tyrosyl-DNA phosphodiesterase 1 (TDP1): qHTS in cells in absence of CPT. DT40 Tdp1-/- hTDP1 cells, no CPT, ATP luminescence, 48 h. Potency, µM (titrated, usually from 46.2 µM), for the others: at the top dose activity change, negative = growth inhibition, hits mostly inhibitors. 420,000 tested, 15% active. AID 686978, 2013; also: potency is read from the fitted curve at half-maximal effect; nearly all actives have a fitted effect of over 55% in size
#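 Luminescent ATP content (CellTiter-Glo) served as the growth readout. Knockout chicken DT40 cells expressing human TDP1 were exposed to compounds without camptothecin for a minimum 48 hr at 37 °C.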
# HT1080NT lethal = kills 2HG-producing HT-1080-NT fibrosarcoma cells. HT-1080-NT fibrosarcoma viability, CellTiter-Glo ATP luminescence, 48 h. Potency, µM (top dose mostly 46.1 µM), for inactives: at the top dose activity, negative = less viability, actives largely listed as cytotoxic. 360,000 tested, 1.6% active. AID 686970;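 also: NT is the 2HG producing partner of a matched IDH1 knockdown line; potency is read from the fitted curve at half-maximal effect; 0% = DMSO-treated cells and -100% = media-only wells without cells; nearly all actives have a fitted effect of over 55% in size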
#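 Fibrosarcoma NT cells, 750 per well in 5% FBS RPMI, were exposed to compound for 48 hours. Viability: CellTiter-Glo luminescence.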
# DT40 TDP1 CPT = DT40-hTDP1 cell growth loss with CPT; AID 686979; Potency, µM (top dose mostly 46.2 µM), without a hit: at the top dose activity change, negative = growth inhibition, usual class: inhibitors; chicken DT40 Tdp1-/-;hTDP1 cells + 20 nM CPT, ATP luminescence, 48 h; 420,000 tested, 12% active; also: potency is read from the fitted curve at half-maximal effect; nearly all actives have a fitted effect of over 55% in size
#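 Chicken DT40 Tdp1-/- cells stably complemented with human TDP1 were seeded at 400 cells/well in medium containing 20 nM camptothecin, exposed to pin-transferred compounds, and grown at 37 °C for at least 48 hr. Viability was read as ATP luminescence.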
# IL-1B inflam inh = blocks inflammasome-driven IL-1 beta release; THP-1 LPS/ATP IL-1B secretion, AlphaLISA, 16 h; stronger effect = lower value; 360,000 tested, 4.7% active; activity change, % at 57.5 µM; in the data active = activity change below about -50%; inconclusive = mostly about -30% to -49%
#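 Secreted IL-1B measured by AlphaLISA bead assay after 16 h compound exposure of THP-1 cells; compounds (final up to 57.5 uM) added 1 h before LPS (250 ng/mL) and ATP (1.25 mM) stimulation; lower signal means less secretion.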
# * hit, by the source's call; ? = inconclusive; nt = not tested or not shown. Unless noted, calls follow the shape of the dose curve; as a rule, active = well fitted curve in the direction sought with a large enough effect; inconclusive = small, poorly fitted or top-dose-only effect, or another doubt; inactive = no such curve, though single readings can be large; an effect the other way counts as inactive or inconclusive. Unless noted, % is scaled to controls: 0 for no effect and ±100 for the full control effect.
SMILES,HT1080 IDH1KD tx,TDP1 cell noCPT,HT1080NT lethal,DT40 TDP1 CPT,IL-1B inflam inh
CCNC(=S)NN=C1CCC(C(C)(C)C)CC1 (configuration not stated),-1.4%,18.4µM*,15.2%,?,-19.4
CCOC(=O)c1cccc(NC(=O)Cn2ncc3c(=O)oc4ccccc4c32)c1,nt,-15.6%,nt,2.0%,nt
N#Cc1ccccc1NC(=O)C1SC(=Nc2ccccc2)C(C(=O)Nc2ccc(Cl)cc2)=C1N (configuration not stated),-5.4%,20.6µM*,-22.0%,16.4µM*,-83.9*
Cc1noc(C)c1COc1ccccc1C(=O)N1CCN(c2cccc(Cl)c2)CC1,23.1µM*,?,23.1µM*,?,7.2
Cc1nnc2c(NC(C)C)nc3ccccc3n12,-13.5%,?,-3.1%,?,-12.2
Cc1cccc2cc(CN(Cc3ccccc3)C(=S)NCCCN(C)C)c(=O)[nH]c12,-19.4%,?,-15.5%,?,-84.5*
Cc1ccc(NC(=O)c2cccnc2)c([N+](=O)[O-])c1,-18.5%,18.4µM*,-9.2%,18.4µM*,?
CCOC(=O)CC1C(=O)NCCN1c1nc2ccc(C)cn2c(=O)c1/C=C1\SC(=S)N(CC(C)C)C1=O (configuration not stated),-0.1%,?,-1.5%,?,30.4
CC(C)C(=O)Nc1cccc(NC(=O)c2ccc(Cl)cc2Cl)c1,2.0%,?,-5.2%,-23.0%,-59.4*
CCOc1ccc(CCNS(=O)(=O)c2cc(Br)cc3c2N(C(C)=O)CC3)cc1OCC,nt,?,nt,-27.3%,nt
O=C(NNC(=S)Nc1ccc(Cl)cc1Cl)C1CC1,10.0%,-23.1%,0.6%,-4.2%,6.6
Cc1cc2c(cc1C)-n1nnnc1C(N1CCN(c3ccccc3F)CC1)C(=O)N2 (configuration not stated),-15.2%,18.4µM*,0.3%,18.4µM*,7.3
CC(C)Oc1cccc(C(=O)C2CCCN(C(=O)c3ccccn3)C2)c1 (configuration not stated),-1.8%,10.3µM*,11.4%,20.6µM*,36.1
COc1cc2c(C(=O)N3CCN(c4cccc(C(F)(F)F)c4)CC3)cn(CC(C)C)c(=O)c2cc1OC,nt,18.4µM*,nt,16.4µM*,nt
S=C(NN=Cc1ccc2c(c1)OCO2)NN=Cc1ccc2c(c1)OCO2,-14.6%,23.1µM*,-25.3%,23.1µM*,3.5
C=CCOc1ccc(CNn2cn[nH]c2=S)cc1,5.9%,-4.9%,11.3%,-3.2%,5.7
O=C(N/N=C/c1ccccc1[N+](=O)[O-])c1ccncc1,3.9%,8.8%,13.3%,-15.7%,11.3
Cc1cccc(C2c3[nH]c4ccccc4c3CCN2C(=O)c2cc(CC(C)C)[nH]c(=O)n2)n1 (configuration not stated),-10.6%,?,-8.7%,?,2.9
CC(=O)Nc1ccc(C(=O)Nc2nc(-c3cccnc3)cs2)cc1,22.2%,?,4.9%,-27.7%,-18.8
CSC1=N/C(=C\c2ccc(Cl)cc2)C(=O)N1N(C)C,-17.0%,23.1µM*,-1.6%,?,nt
O=C(COC(=O)c1cc2c(s1)CCC2)Nc1ccc(F)cc1,-4.5%,14.6µM*,-5.7%,?,0.0
O=C(Nc1ccccc1)c1cccc(C(=O)Nc2ccccc2)n1,8.6%,3.8%,16.2%,-19.0%,3.5
COc1ccc(N(C)S(=O)(=O)c2cccc(C(=O)N3CCN(S(=O)(=O)c4ccc(C)cc4)CC3)c2)cc1,-23.6%,?,-1.0%,25.9µM*,-14.9
Cc1ccc(S(=O)(=O)N2CCN(C(=O)c3cccc(-n4cccc4)c3)CC2)cc1,-5.6%,?,-9.3%,16.4µM*,-7.7
CCOC(=O)[C@]12CCCC=C1N(Cc1ccco1)C(=O)[C@H](CC(=O)NCc1cccc(C(F)(F)F)c1)C2,-11.6%,18.4µM*,-21.2%,?,0.0
SMILES,HT1080 IDH1KD tx,TDP1 cell noCPT,HT1080NT lethal,DT40 TDP1 CPT,IL-1B inflam inh
C=CCNC(=O)/C(C#N)=C/c1ccc2c(c1)OCCO2,3.1%,-30.0%,2.6%,11.6%,-19.9
CC1CCCCN1S(=O)(=O)c1ccccc1[N+](=O)[O-] (configuration not stated),-4.9%,0.0%,0.2%,-18.8%,16.9
O=C(NNc1ccccc1[N+](=O)[O-])Nc1ccc(F)cc1F,1.9%,?,-0.6%,?,-9.4
COc1cc2cc(CN(Cc3cccs3)C(=S)Nc3ccc(C)cc3)c(=O)[nH]c2cc1OC,-4.9%,16.4µM*,-13.2%,25.9µM*,-8.6
COc1ccc(-n2c(=O)c3sc4ccccc4c3n(Cc3ccccc3)c2=O)cc1,nt,-25.9%,nt,?,nt
CCOC(=O)c1cccc(NS(=O)(=O)c2cc3[nH]c(=O)c(=O)[nH]c3cc2C)c1,nt,4.7%,nt,-3.2%,nt
O=C(NCCC1CCCCN1S(=O)(=O)c1ccc(F)cc1)C(=O)NCc1ccccn1 (configuration not stated),5.5%,0.7%,5.1%,4.0%,5.9
CCOc1ccc(N=C2NN=C(c3cc(C)n(CC4CCCO4)c3C)CS2)cc1 (configuration not stated),-4.5%,23.1µM*,-3.8%,?,23.1
Cc1cccc(CN2C(=O)c3ccccc3Sc3ccc(C(=O)NCCN4CCOCC4)cc32)c1,-29.4%,?,?,-0.5%,-67.8*
COc1ccc(C(=O)C2CCCN(S(=O)(=O)C(C)C)C2)c(C)c1 (configuration not stated),4.1%,?,4.5%,1.2%,9.9
Cc1ccc(CCNC(=O)C2CCN(c3nnc(C)c4c(C)n(-c5ccccc5)nc34)CC2)cc1,nt,-14.1%,nt,?,nt
CCOC(=O)n1c(=O)[nH]c2ccc(Br)cc21,11.9%,18.4µM*,17.8%,-0.2%,-0.3
CCOC(=O)C1=C(Nc2ccccc2)CC(C)(O)C(C(=O)OCC)C1c1ccc(Cl)cc1 (configuration not stated),-7.7%,?,-6.6%,?,?
O=C(N/N=C/c1ccc(N2CCCCC2)o1)c1ccccc1,?,11.6µM*,-26.3%,9.2µM*,-95.5*
Cc1nc(Cl)sc1C(=O)Nc1cccc(Cl)c1,0.1%,-0.8%,2.9%,-20.2%,-56.2*
COc1ccc(OC)c(NC(=O)Cn2c(=O)cc(-c3ccccc3)c3c(C)nn(C)c32)c1,nt,20.6µM*,nt,?,nt
C=C1[C@H](C)CN[C@H]1CCO,-3.8%,5.6%,4.2%,1.7%,23.2
COc1ccccc1-c1noc(-c2ccc(NC3CCCC3)c([N+](=O)[O-])c2)n1,nt,23.1µM*,nt,18.4µM*,nt
CCCCOc1cccc(C(=O)N(Cc2cccs2)c2ccc(OC)cc2)c1,nt,6.51µM*,nt,?,nt
CCOc1ccc(N2CC(NC(=O)C3CCCCC3)CC2=O)cc1 (configuration not stated),nt,-1.7%,nt,-6.9%,nt
O=C1C(=O)N(c2ccc(O)cc2)C(c2ccccc2[N+](=O)[O-])/C1=C(\O)c1ccccc1 (configuration not stated),5.2%,8.4%,-5.5%,-1.4%,40.4
CCOC(=O)c1cccnc1SCC(=O)NCc1ccccc1,3.7%,-11.0%,12.9%,1.5%,11.9
